# PubChem BioAssay AID504834 (National Center for Advancing Translational Sciences (NCATS), 2011)
# Several values for one entry are separate records, joined by “and”; a condition that tells them apart may be missing. Equal entries are not always repeated. The whole screen tested about 320,000 compounds, of which about 22,000 (6.9%) were called active. Roughly 27% stayed inconclusive and do not appear here. The call rests on the fitted dose curve; in most records, active means well fitted inhibition curve with a large enough effect; inconclusive means small, poorly fitted or top-dose-only effect, or another doubt; inactive means no such curve, though single readings can be large or run the other way. The entries come from a sample that favours actives as a whole. Some compounds were tested as several samples or in several runs, with calls that do not always agree.
# Test: Primary qHTS for delayed death inhibitors of the malarial parasite plastid, 96 hour incubation
# Conditions: P. falciparum luciferase reporter growth; series mostly up to 28.7 µM; activity change, negative = inhibition: at the top concentration
# Outline: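 Erythrocytes infected with luciferase-expressing P. falciparum were dispensed at 2% hematocrit and 0.05% parasitemia (final), then incubated with compounds 96 hours at 37 C in 5% CO2. Luminescence after detection reagent addition reported growth.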
# On the % scale 0 is the no-effect control and ±100 the full control effect; potency means the concentration at half of the fitted maximal effect.
SMILES,"activity change, negative = inhibition",Potency
O=C(C1CCCN(S(=O)(=O)c2ccccc2)C1)N1CCN(c2ccc(F)cc2)CC1 (stereo not drawn),107% (inactive),–
O=C(NCc1ccccc1)c1ccc(CNc2c(N3CCCC3)c(=O)c2=O)cc1,-10.6% (inactive),–
O=C(COc1ccc(-n2cnnn2)cc1)Nc1ccccc1Cl,7.51% (inactive),–
CCOC(=O)CSc1nc2ccc(C)cc2n2cnnc12,-4.99% (inactive),–
O=C(NCc1ccco1)c1cc(-c2cccnc2)nc2ccc(Cl)cc12,17.9% (inactive),–
COc1ccc(C(=O)Nc2ccc(S(=O)(=O)Nc3onc(C)c3C)cc2)cc1OC,-15.4% (inactive),–
Cc1ccc(-n2nc3c(=O)n(C(C)C(=O)NCc4ccc5c(c4)OCO5)nc(C)c3c2C)cc1 (stereo not drawn),–,1.31 µM (active)
O=CN1CCN(C(=O)c2ccc(Br)o2)CC1,-8.76% (inactive),–
O=C(CCN1C(=O)[C@@H]2Cc3ccccc3CN2C1=O)NCc1ccccc1,-23.2% (inactive),–
NCC(O)c1ccc(O)cc1 (stereo not drawn),–,inactive and 4.26 µM (active)
O=C(NN1C(=O)C2C3C=CC(O3)C2C1=O)c1ccncc1 (stereo not drawn),31.8% (inactive),–
Cc1cccc(OCC(=O)Nc2ccccc2F)c1,24.5% (inactive),–
Cc1nc2cc(NC(=O)Nc3cccc(F)c3)ccc2n1C,-38.2% (inactive),–
O=C(Nc1cccnc1)c1cccc(S(=O)(=O)N2CCCC2)c1,22.3% (inactive),–
COc1ccc(/C=N/NC(=O)c2ccc(Cl)cc2)cc1COC(C)=O,13.5% (inactive),–
COc1ccc(S(=O)(=O)N2CCCCC2)cc1NC(=O)C1CC(=O)N(c2ccc3c(c2)OCCO3)C1 (stereo not drawn),-18.4% (inactive),–
COc1ccc(C(C(=O)NC(C)(C)C)N(C(=O)Cn2nnc3ccccc32)c2ccc(C(C)=O)cc2)cc1O (stereo not drawn),-0.944% (inactive),–
O=C(C1CCN(S(=O)(=O)c2ccc(Br)s2)CC1)N1CCN(C2CCCCC2)CC1,–,4.65 µM (active)
CCNC(=O)CC1C(=O)N(c2ccc(OC)cc2)C(=O)N1CCOC (stereo not drawn),94.5% (inactive),–
O=C(Nc1ccc2c(c1)CCC2)c1cccc(S(=O)(=O)Nc2ccccc2Cl)c1,39% (inactive),–
CCOC(=O)CN1CCC(c2ccccc2)CC1,-21.3% (inactive),–
CN(C(=O)CCN1C(=O)/C(=C/c2ccccc2F)SC1=S)C1CCS(=O)(=O)C1 (stereo not drawn),-30.6% (inactive),–
CCOc1ccc(N(CC(=O)NCC2CCCO2)S(=O)(=O)c2ccc(C)cc2)cc1 (stereo not drawn),17.6% (inactive),–
O=C(CSc1nnnn1-c1ccccc1)NCc1ccco1,-3.7% (inactive),–
O=S(=O)(NCCc1ccccc1)c1ccccc1,38.7% (inactive),–
O=C(CSc1nnc2n1CCCN2)c1ccccc1,78.5% (inactive),–

SMILES,"activity change, negative = inhibition",Potency
Cc1nn(CC(=O)Nc2ccc(F)cc2)c(=O)c2ccccc12,19.5% (inactive),–
Cc1cc(C)c2c(-c3ccc(F)cc3)c(C#N)c(=O)n(C)c2n1,2.64% (inactive),–
Cc1cccc(OCC(=O)NCC(=O)N/N=C/c2ccc(N(C)C)cc2)c1,–,7.38 µM (active)
Cc1cccc(NC(=O)Nc2cccc(Oc3c(F)c(F)c(F)c(F)c3F)c2)c1,–,2.08 µM (active)
O=[N+]([O-])c1ccc(NC(=S)N2CCN(c3ccccn3)CC2)cc1,0% (inactive),–
CCOC(=O)c1nnn2c3ccccc3c(=O)n(C)c12,0% (inactive),–
COc1ccc(C2(C)NC(=O)N(CC(=O)c3ccc4c(c3)OCO4)C2=O)cc1 (stereo not drawn),67.1% (inactive),–
CCOC(=O)c1c(C)n(C)c2ccc(OC)c(NS(=O)(=O)CC)c12,-42.6% (inactive),–
COc1cc(OC)c(OC)cc1CN1CCN(C(=O)c2cccc3ccccc23)CC1,-24% (inactive),–
CCOC(=O)c1sc(NC(=O)c2sc(C)nc2C)nc1C,32.2% (inactive),–
COc1ccc(C(=O)CN2C(=O)NC3(CCc4ccccc43)C2=O)c(OC)c1 (stereo not drawn),-18.2% (inactive),–
COc1ccc(C(CC(=O)Nc2ccc(C)cc2)NC(=O)C(F)(F)F)cc1 (stereo not drawn),22.6% (inactive),–
C=CCOc1ccc(/C=C2/C(=O)ON=C2C)cc1OCC,2.1% (inactive),–
O=C(COc1ccccc1[N+](=O)[O-])N/N=C/c1ccc[nH]1,31.6% (inactive),–
C=CCn1c(SCc2ccccc2)nc2c1c(=O)[nH]c(=O)n2C,-26.5% (inactive),–
O=C(Nc1ccc(Br)cc1)C1CCC(=O)N1Cc1ccccc1Cl (stereo not drawn),–,10.4 µM (active)
Cc1cccc(C(=O)OC(C)CN2CCN(C)CC2)c1 (stereo not drawn),46.6% (inactive),–
Cc1ccc(C(=O)CN2C(=O)NC3(CCc4ccccc43)C2=O)c(C)c1 (stereo not drawn),3.08% (inactive),–
Cc1ccc(C)c(N2CCN(C(=O)CCCCn3c(=O)[nH]c4ccccc4c3=O)CC2)c1,8.49% (inactive),–
Cc1onc(-c2c(Cl)cccc2Cl)c1C(=O)c1c[nH]c(C(=O)NC2CC2)c1,-20.4% (inactive),–
CCN(CC(=O)Nc1c(F)cccc1F)C(=O)c1cnc(C)cn1,26.6% (inactive),–
CC(C)[C@@H](C(=O)O)N(Cc1cccc(CN([C@H](C(=O)O)C(C)C)S(C)(=O)=O)c1)S(C)(=O)=O,-22.1% (inactive),–
COc1ccccc1C(=O)NCCC(=O)NC1=NCCS1,-7.83% (inactive),–
COc1ccc(N=Nc2c(-c3ccc(OC)cc3)[nH]oc2=O)cc1,12.5% (inactive),–
Cc1ccc(N(NC(=O)C(C)(C)O)C(=O)c2ccccc2)cc1C,2.62% (inactive),–
O=C(CCNC(=O)c1ccc(Br)cc1)NCCCc1ccccc1,20.7% (inactive),–

SMILES,"activity change, negative = inhibition",Potency
CC1=C(C(=O)OCC2CCCCC2)C(c2ccc(F)cc2)NC(=O)N1 (stereo not drawn),1.16% (inactive),–
CCOc1ccc(N(CC(=O)Nc2cccc(OC)c2)S(C)(=O)=O)cc1,-19.7% (inactive),–
Cc1ccc2nc(NC(=O)C3CSC4(C)CCC(=O)N34)sc2c1 (stereo not drawn),50% (inactive),–
Cc1ccc(-n2cc(CN(C)Cc3nccn3C)c(-c3cccc(C)c3)n2)cc1,–,3.7 µM (active)
C=CCSc1nc2c(c(=O)[nH]c(=O)n2C)n1Cc1ccccc1,22.8% (inactive),–
CCOc1ccc(/C=C/C(=O)N(CC)CC(=O)NCc2cccs2)cc1OC,4.59% (inactive),–
CCc1ccc(-c2nn(-c3ccccc3)cc2CSC(=N)N)cc1,33.9% (inactive),–
CCO[C@H]1OC(C(=O)N2CCN(Cc3ccccc3)CC2)=C[C@@H](c2cn(C(C)=O)c3ccccc23)[C@@H]1CCCO,–,9.28 µM (active)
NC(=O)c1cc(-c2cccnc2)nc2ccc(Br)cc12,30.9% (inactive),–
CNC(=O)CN1C(=O)NC(c2ccccc2)(c2ccccc2)C1=O,36.1% (inactive),–
CN(CC(=O)Nc1ccccc1C(F)(F)F)C(=O)Cc1ccccc1F,3.57% (inactive),–
Brc1ccccc1/C=N/Nc1nc2ccccc2o1,136% (inactive),–
CC1CN(C(=O)COC(=O)c2cccc(NS(=O)(=O)c3ccccc3)c2)CC(C)O1 (stereo not drawn),-10.8% (inactive),–
CC(C)Cc1nnc(NC(=O)CCC(=O)Nc2ccc3cn[nH]c3c2)s1,107% (inactive),–
Cc1ccc(C(=O)OC(C)CN2CCOCC2)cc1 (stereo not drawn),–,5.86 µM (active)
COc1ccc(-c2csc(NC(=O)COC(=O)c3ccc(Br)o3)n2)cc1,212% (inactive),–
COc1cccc(CNC(=O)c2nnn(CC(=O)Nc3cc(C)ccc3C)c2N)c1,–,11.7 µM (active)
CS(=O)(=O)NCc1ccc(C(=O)NCc2ccccc2)cc1,1.67% (inactive),–
Cc1c(Cl)cccc1NC(=O)CCC(=O)N/N=C/c1ccco1,0.368% (inactive),–
CCOC(=O)COc1nc(C)cc(C(F)(F)F)c1C#N,10.9% (inactive),–
CN(C)S(=O)(=O)c1ccc(NC(=O)N2CCOCC2)cc1,0% (inactive),–
O=C(Nc1cccn(Cc2ccccc2Cl)c1=O)NC1CCCCC1,9.52% (inactive),–
O=C(COC(=O)c1ccccc1Br)Nc1nnc(-c2ccccc2)o1,6.55% (inactive),–
CCC(C)(C)NC(=O)C(c1cccn1C)N(Cc1ccc(C)cc1)C(=O)Cn1nnc2ccccc21 (stereo not drawn),-27.8% (inactive),–
Cc1cc(C)cc(N(CC(=O)N2CC=C(c3ccccc3)CC2)S(=O)(=O)c2c(C)noc2C)c1,–,6.57 µM (active)
Cc1ccc(NC(=O)COc2ccc(/C=N\NC(=O)c3cccnc3)cc2)cc1C,-17.2% (inactive),–

SMILES,"activity change, negative = inhibition",Potency
Fc1ccccc1C(c1nnnn1Cc1ccc2c(c1)OCO2)N1CCN(Cc2ccccc2)CC1 (stereo not drawn),–,1.85 µM (active)
CCN1CCN(C(=O)C2CCN(S(=O)(=O)c3cc(Cl)ccc3Cl)CC2)CC1,17.3% (inactive),–
COc1ccc(C2=NOC(Cn3nc(C(=O)NCc4ccc5c(c4)OCO5)cc3-c3ccccc3)C2)cc1 (stereo not drawn),–,10.4 µM (active)
CC(C)(O)C(=O)NN(C(=O)c1ccccc1)c1cccc(Br)c1,-4.06% (inactive),–
C=CCc1cccc(/C=N/NC(=O)COc2ccc(-n3cnnn3)cc2)c1O,-7.84% (inactive),–
COc1ccc(-c2onc3ccc(C(C)=O)cc23)cc1,25.1% (inactive),–
Cn1c2c(c(=O)n(C)c1=O)C(c1cccc(F)c1)C(C#N)=C(N)O2 (stereo not drawn),21.7% (inactive),–
Cc1ccc(C(=O)N2CCN(C3CCCCC3)CC2)s1,138% (inactive),–
Cc1ccc(C)c(N2CCN(C(=O)CCCn3c(=O)c4cccn4c4cccnc43)CC2)c1,–,13.1 µM (active)
N#Cc1c(C(F)(F)F)cc(-c2cccs2)nc1N1CCCCC1,–,10.4 µM (active)
O=C(CN1CCC(NC(=O)C2CC2)CC1)Nc1ccccc1[N+](=O)[O-],–,0.738 µM (active)
COc1ccc(Nc2nnc(C)c3ccccc23)cc1,2.93% (inactive),–
COc1ccc(/C=N\NC(=O)c2sc(N)nc2C)cc1OC,42.8% (inactive),–
COc1ccc(S(=O)(=O)NNC(=O)Nc2ccc(C)cc2)c(OC)c1,16.2% (inactive),–
CCOC(=O)C1=C(CN2CCc3ccccc32)NC(=O)NC1c1ccc(Cl)cc1 (stereo not drawn),–,2.08 µM (active)
O=C(Nc1ccc(C(=O)NCc2ccccc2Cl)cc1)C1=CSCCO1,-3.26% (inactive),–
CC(C)NC(=O)COCc1cc(-c2ccc3c(c2)OCO3)on1,-15.2% (inactive),–
O=C1CCCN1CCCNC(=S)Nc1ccc(F)c(Cl)c1,4.63% (inactive),–
CCc1ccc(NC(=O)Cn2ncn3c(cc4ccccc43)c2=O)cc1,–,1.47 µM (active)
CCOC(=O)C1CCCN(C(=O)CN(c2ccc(OC)cc2)S(=O)(=O)c2c(C)noc2C)C1 (stereo not drawn),67.4% (inactive),–
COc1ccc(S(=O)(=O)NC(C)C(=O)NCc2ccncc2)cc1Cl (stereo not drawn),-22.5% (inactive),–
O=C(CSc1nc2ccccc2o1)N/N=C/c1ccccc1C(=O)O,195% (inactive),–
O=C(Nc1ccccc1Cl)Nn1cnnc1,22.9% (inactive),–
O=C(CCl)Nc1ccc(Sc2ccc(NC(=O)CCl)cc2)cc1,–,1.85 µM (active)
CCCCn1c(SCC(=O)N2CCC(C(=O)OCC)CC2)nc2cc(S(N)(=O)=O)ccc21,–,13.1 µM (active)
